# This is a sample that favours compounds with a hit; in the whole collection about 7.6% have one here.
# M1 agonist = M1 muscarinic receptor agonism | hit rate 3% among 64,000 | B-score at 10 µM | CHO-M1 cells, Fluo-4 calcium fluorescence, agonist mode; active compounds read high;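 active = fluorescence rise, raw or as B-score row- and column-corrected plate score, outside the 99.7% band of its plate's samples, either direction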
# PLAP activator = human PLAP activation. purified PLAP enzyme, luminescent substrate read-out; active compounds read high. activation fold at 20 µM. hit rate 1.2% among 96,000. AID 696; in the data active = activation fold above about 2
# M1 antag = blocks the rat M1 muscarinic receptor response to acetylcholine; CHO-M1 cells, Fluo-4 calcium, ACh EC80 antagonist mode; active compounds read low; AID 628; P08482; hit rate 3.4% among 64,000; B-score at 10 µM;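 active = calcium fluorescence response, raw or row-and-column corrected B-score, differing from the plate sample mean either way at a set confidence level, mostly lower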
# Cav3 T inh = human Cav3.2 channel inhibition, primary screen. Cav3.2-expressing cells, Fluo-4 calcium fluorescence FDSS; active compounds read low. B-score at 10 µM. O95180. hit rate 4% among 100,000. AID 449739;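 active = single-dose well whose peak fluorescence ratio is a statistical outlier from its plate by either plate-standardised score or position-corrected B-score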
# M1 agonist conf = confirmation of rat M1 muscarinic receptor agonists; shares compounds with M1 agonist; CHO-M1 cells, Fluo-4 calcium fluorescence, agonist mode; actives lie on both sides; fluorescence change (max-min) at 10 µM; hit rate 19% among 1,700; AID 1488;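 active = fluorescence change differs from the solvent-only DMSO control mean at a set confidence level in both duplicate runs; inconclusive = differs from solvent-only control mean in just one of two runs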;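 also: an EC20 dose of acetylcholine follows compound addition during the same imaging run; raw fluorescence intensity difference in instrument units with no normalization to controls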
# M4 agonist ctr = rat M4 muscarinic agonism, M1 counter-screen | shares compounds with M1 agonist | AID 1741 | hit rate 9% among 1,700 | fluorescence change (max-min) at 10 µM | CHO M4/Gqi5 cells, Fluo-4 calcium fluorescence, agonist mode; actives lie on both sides;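 active = fluorescence change differing from the plate's solvent-only control wells at 99.7% confidence in both duplicates, whether higher or lower; inconclusive = differs from solvent controls in only one of two duplicates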
# * hit, by the source's call; ? = inconclusive; · = not tested or not shown.
SMILES,M1 agonist,PLAP activator,M1 antag,Cav3 T inh,M1 agonist conf,M4 agonist ctr
COC(=O)c1cc(Br)ccc1OC(=O)c1cccnc1,0.13,1.1,1,-0.11,·,·
Cc1n[nH]c(C)c1N1C(=O)c2cccc3c(N4CCCCCC4)ccc(c23)C1=O,451*,1.1,-14*,-9.7*,2972*,2513*
Cc1cccc(N=c2oc3cc(O)ccc3cc2C(N)=O)c1,5.4*,0.8,-0.033,0.51,24,10
CCc1ccccc1S(=O)(=O)Cc1ccc(C(=O)N2CCN(c3ccccc3OC)CC2)o1,7.2*,1.5,-0.28,0.29,-16,?
Clc1ccccc1CSc1nnc(-c2ccccn2)n1Cc1ccco1,-0.21,1.2,-0.0095,-3.1,·,·
COc1ccc(-c2cc(C(F)(F)F)n3ncc(C(=O)NCC4CCCO4)c3n2)cc1OC (stereo not drawn),41*,1.2,-0.1,-1.5,?,21
O=C(c1cc(-c2ccncc2)nc2ccccc12)N1CCN(c2ccc(N3CCOCC3)nn2)CC1,4.8*,1.3,0.35,·,-22,-28
CCC(=O)N1CCc2cc(S(=O)(=O)NCCCN(CC)Cc3ccccc3)ccc21,0.45,1.6,-1.1,-0.041,·,·
O=C(Cn1cnc2c(nnn2-c2ccc(F)cc2)c1=O)N1CCCc2ccccc21,-3.2*,1,0.44,0.0071,16,-41
CNc1ccccc1-n1ccc(-c2ccccc2)n1,3.6*,1.1,0.34,-1.2,-7.4,-22
Cc1cccc(Nc2ccccc2C(=O)OCC(=O)NCc2ccco2)c1C,·,1.2,·,-0.77,·,·
O/N=C\c1cccn1-c1ccc(Br)cc1,·,1.4,·,-0.057,·,·
COc1ccc(C(=O)CSc2nc(SC)ns2)cc1OC,-2.8*,1.1,-0.73,-0.46,-17,-25
COc1ccc(OC)c(N(CC(=O)Nc2ccc3c(c2)OCO3)S(=O)(=O)c2ccccc2)c1,2.8*,1.6,0.5,-2.4,?,?
COc1ccc(N=c2oc3c(OC)cccc3cc2C(=O)NCc2ccco2)cc1OC,15*,1.1,0.31,-1.9,18,-1.8
COc1ccc(NC(=O)COc2ccccc2C#N)c(S(=O)(=O)N2CCCCC2)c1,4.4*,1.4,-1.6,-0.51,-16,-26
Cc1cccc2cc(C(c3nnnn3Cc3ccccc3)N3CCN(c4ccccc4)CC3)c(=O)[nH]c12 (stereo not drawn),6.4*,1.7,0.15,-4,?,?
C=CCn1c(SCCC)nc(O)cc1=O,·,1.1,·,0.8,·,·
COc1cccc(OCCc2c(C)n[nH]c2C)c1,·,1.1,·,-0.14,·,·
O=C1C2ON(c3ccccc3)C(c3ccccn3)C2C(=O)N1c1ccc(Br)cc1 (stereo not drawn),0.52,1.5,0.71,-0.78,·,·
c1ccc2c(c1)CCN(c1ncnc3c1[nH]c1ccccc13)C2,5.6*,1,-3.4*,·,10,-25
CC1(C)CC(=O)C(Sc2nnc(-c3ccc(NS(C)(=O)=O)cc3)n2Cc2ccco2)C(=O)C1,-0.044,0.9,0.093,·,·,·
Cc1nn2c3ccccc3nc2c2ccccc12,1.1,1.3,-0.67,1.3,·,·
O=C(COc1ccc(-c2ccccc2)cc1)N1CCN(S(=O)(=O)Cc2ccccc2)CC1,·,1.3,·,-0.098,·,·
COC(=O)CCCC1=CC2=C(c3ccccc3)C(=O)C(C)(OC(=O)C3CCCC3)C(=O)C2=CN1Cc1ccc(OC)cc1 (stereo not drawn),·,·,·,-0.02,·,·
SMILES,M1 agonist,PLAP activator,M1 antag,Cav3 T inh,M1 agonist conf,M4 agonist ctr
CCn1c(SCC(=O)N2CCCc3ccccc32)nc2ccccc2c1=O,3.1*,1.8,0.44,-6.9*,-6.2,-47
CCC(=O)c1ccc(N2CCN(C(=O)Cc3ccccc3)CC2)c(F)c1,0,1.7,-0.57,0.33,·,·
O=c1nc(-c2ccccc2)n(-c2ccccc2)c2ncccc12,-0.6,1.1,0.62,·,·,·
C=CCNC(=O)NC(=O)COC(=O)CCCSc1nc2ccccc2[nH]1,0.33,0.8,-1.2,0.51,·,·
COc1ccc(CNC(=O)Cc2nn(C)c(=O)c3ccccc23)cc1,11*,0.9,-0.48,0.75,8.4,3.6
CCCCCCNc1c(C(=O)OCC)c(=O)[nH]c2ccccc12,5.4*,0.8,-0.37,-0.079,-28,-33
O=C(O)CCC(=O)Nc1ccc(Cc2ccc(NC(=O)CCC(=O)O)cc2)cc1,·,0.9,·,-0.16,·,·
Cc1ccc(N2C(=O)[C@@H]3C(c4ccc(F)cc4)=NO[C@@H]3C2=O)cc1,6.6*,1,-0.37,-0.56,?,-35
CC(C)C(c1nnnn1C1CCCC1)N(C)C1CCCCC1 (stereo not drawn),9.7*,1.3,-0.09,-2,-3.3,-17
O=C(c1ccco1)N1CCN(c2nc3ccccc3n3nnnc23)CC1,7.4*,1.1,-1.4,·,22,14
CC1CCN(c2ccccc2NC(=O)c2ccc(F)cc2)CC1,·,0.6,·,-3.5,·,·
COc1ccc(OC)c(CCNC(=O)Cn2sc3nc(C)cc(C)c3c2=O)c1,8*,1,-0.49,0.18,?,-28
CCOc1ccccc1NC(=S)N1CCC(NC(=O)NC23CC4CC(CC(C4)C2)C3)CC1,·,1,·,-2,·,·
CCOC(=O)c1sc(N)c(C#N)c1COC(=O)CNC(=O)c1ccccc1,1.4,0.8,-1.7,·,·,·
CC1CCN(CCCNC(=O)c2ccc(CSCc3cccc(Cl)c3)o2)CC1,·,1.5,·,-2.7,·,·
CCOC(=O)c1c(C)c(C(=O)NCc2cccnc2)c(C)n1CC,-0.079,1.2,0.6,0.55,·,·
Cc1ccc(NC(=S)NNC(=O)c2ccccc2OC(F)F)cc1,·,1.8,·,·,·,·
CC1=C(C(=O)OCc2ccccc2)C(c2ccccc2OS(=O)(=O)c2ccc(C)cc2)NC(=O)N1CCCC(=O)O (stereo not drawn),·,·,·,-1.1,·,·
Cc1ccccc1CS(=O)(=O)CCC(=O)NCc1ccccn1,1.2,0.9,0.55,0.076,·,·
Cc1ccc(/C=c2\sc3nc(-c4cccs4)nn3c2=O)o1,46*,1,0.3,-0.2,39,48
CCCOc1ccc2ccccc2c1/C=N/n1c(C)nnc1-n1nc(C)cc1C,3.4*,1.6,-0.5,-3.3*,?,-38
NC(=O)CC[C@@H]1NC(=O)C(Cc2ccc(O)cc2)NC(=O)c2cc([N+](=O)[O-])cc(F)c2NCCC[C@@H](C(N)=O)NC1=O (stereo partly drawn),·,·,·,-0.11,·,·
Cc1n[nH]c(C)c1S(=O)(=O)N(CC(=O)NC1CCCC1)c1ccc(C(C)C)cc1,3.9*,2.3*,-0.22,-1.3,-19,-48
